In all, about 310,000 compounds went through this assay and about 14,000 (4.5%) showed an effect of 50% or more. The effect is printed as a negative number. Only a selection was taken, and strong results are over-represented in it overall.
What follows are compounds tested against human ether-à-go-go-related gene (hERG) potassium channel (human, UniProt Q12809) (assay: primary screen, population patch clamp on CHO cells stably expressing hERG; higher = less effect of the substance).
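Note: peak tail current of the secondary pulse compared with the same well before compound.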

Chain of human ether-à-go-go-related gene (hERG) potassium channel (Q12809 whole entry, looked up): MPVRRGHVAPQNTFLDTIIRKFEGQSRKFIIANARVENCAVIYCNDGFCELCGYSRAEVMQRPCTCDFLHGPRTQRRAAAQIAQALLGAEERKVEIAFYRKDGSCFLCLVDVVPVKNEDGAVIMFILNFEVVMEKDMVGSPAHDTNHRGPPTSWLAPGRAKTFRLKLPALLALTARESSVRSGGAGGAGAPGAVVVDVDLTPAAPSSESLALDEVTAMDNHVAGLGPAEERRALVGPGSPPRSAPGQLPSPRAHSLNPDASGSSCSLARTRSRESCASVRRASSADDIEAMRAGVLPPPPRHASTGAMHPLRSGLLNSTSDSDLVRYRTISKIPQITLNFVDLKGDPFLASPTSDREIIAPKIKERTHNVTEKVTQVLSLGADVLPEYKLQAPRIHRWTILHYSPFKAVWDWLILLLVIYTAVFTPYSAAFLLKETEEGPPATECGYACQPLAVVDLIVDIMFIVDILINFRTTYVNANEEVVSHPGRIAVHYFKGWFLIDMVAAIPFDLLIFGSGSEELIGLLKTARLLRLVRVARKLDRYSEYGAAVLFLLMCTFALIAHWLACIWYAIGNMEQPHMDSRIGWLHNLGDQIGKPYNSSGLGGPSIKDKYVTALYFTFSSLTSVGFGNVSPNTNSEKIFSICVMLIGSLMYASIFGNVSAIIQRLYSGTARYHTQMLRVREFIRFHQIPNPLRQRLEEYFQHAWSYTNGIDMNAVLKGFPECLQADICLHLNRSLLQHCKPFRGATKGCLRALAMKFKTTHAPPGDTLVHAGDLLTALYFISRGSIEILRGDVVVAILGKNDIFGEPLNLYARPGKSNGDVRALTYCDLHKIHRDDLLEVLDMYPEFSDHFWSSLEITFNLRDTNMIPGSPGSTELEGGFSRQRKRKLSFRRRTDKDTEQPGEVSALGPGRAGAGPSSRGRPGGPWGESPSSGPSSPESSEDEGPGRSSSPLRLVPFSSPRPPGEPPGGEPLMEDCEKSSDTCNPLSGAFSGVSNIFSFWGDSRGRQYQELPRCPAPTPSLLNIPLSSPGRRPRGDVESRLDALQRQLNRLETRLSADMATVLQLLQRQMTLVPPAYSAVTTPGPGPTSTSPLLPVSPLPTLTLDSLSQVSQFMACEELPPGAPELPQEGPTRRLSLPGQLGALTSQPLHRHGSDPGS

| SMILES | hERG current change (%, negative = inhibition) at 10uM [%] |
| --- | --- |
| Cc1ccc(S(=O)(=O)n2cnc3cc([N+](=O)[O-])ccc32)cc1C | -19.9 |
| O=C(Nc1ccccn1)C(NS(=O)(=O)c1cccc2nsnc12)c1ccccc1 (stereo not drawn) | -4.67 |
| COc1ccc(C(CNC(=O)c2ccc(Cl)s2)N2CCOCC2)cc1 (stereo not drawn) | -18.2 |
| O=C(/C=C/c1ccccc1)Nc1ccc(NC(=O)c2cccs2)cc1 | 6.8 |
| CCCOC(c1ccccc1)(c1ccccc1)C(Oc1nc(C)cc(C)n1)C(=O)O (stereo not drawn) | 21.5 |
| COc1cc(C(=O)OCCN2CCOCC2)cc(OC)c1OC | -5.95 |
| CCOC(=O)N1CCC(NC(=O)CC2C(=O)NCCN2Cc2ccccc2)CC1 (stereo not drawn) | -1.48 |
| CCCNC(=O)CN1CCC(c2nc3ccccc3[nH]2)CC1 | 15.6 |
| CN(C)c1nc(OCCNC(=O)Nc2ccccc2)nc(N2CCCCC2)n1 | 0.123 |
| Cc1ccc(-c2noc(CSc3nnc(-c4ccccc4)n3C)n2)cc1 | -3.5 |
| CCOC(=O)N1CCN(C(=O)c2csc3c2CCCCC3)CC1 | 8.08 |
| CN1CCN(C(=O)c2ccc(CSc3nc4ccncc4n3Cc3ccc(F)cc3)cc2)CC1 | 0.727 |
| Cc1ccc2sc(N(CCCN(C)C)C(=O)c3ccc(S(=O)(=O)N(C)C4CCCCC4)cc3)nc2c1C.Cl | -8.13 |
| Cc1ccccc1-c1cc(C(=O)NCC2CC2)n(CC2CC(c3cccnc3)=NO2)n1 (stereo not drawn) | -20 |
| O=C1NC(=O)C(CCc2ccncc2)(CCc2ccncc2)C(=O)N1Cc1ccc(F)cc1 | -76.6 |
| CCn1nc(C)c(CN2CCCC(CO)(Cc3cccc(Cl)c3)C2)c1C (stereo not drawn) | -40.8 |
| CCOC(=O)N1CCC(Nc2c(NCCN3CCN(c4cccc(Cl)c4)CC3)c(=O)c2=O)CC1 | -0.879 |
| CCN(CC)CCN(C(=O)C1=COCCO1)c1nc2cc(C)cc(C)c2s1.Cl | -69 |
| COc1ccc(/C=N/NC(=O)c2c(C)n(C)c3ccc(OC)cc23)c(OC)c1 | -14.3 |
| CCOc1ccc(NC(=O)CN2CCN(S(=O)(=O)c3ccc(Cl)cc3)CC2)cc1 | -9.26 |

| SMILES | hERG current change (%, negative = inhibition) at 10uM [%] |
| --- | --- |
| CCOC(=O)C1(CCCc2ccccc2)CCN(C(=O)C2CCCO2)CC1 (stereo not drawn) | -25.7 |
| Fc1ccc(N2CCN(Cc3nnc(-c4ccccc4)o3)CC2)cc1 | -11.9 |
| COc1cccc(-c2ccc(NC(=O)C3CCCN(Cc4ccc(CO)o4)C3)cc2)c1 (stereo not drawn) | 2.83 |
| CCN1CCN(C2=C(NS(=O)(=O)c3ccc(Br)cc3)C(=O)c3ccccc3C2=O)CC1 | -61.5 |
| COc1ccc(-c2[nH]ncc2CN2CCSCC2)c(OC)c1 | 14.7 |
| C=CCN1C(=O)c2ccc(C(=O)N3CCN(S(=O)(=O)c4cccc(F)c4)CC3)cc2C1=O | -62.7 |
| CCCCOc1ccccc1N1CCN(CCCN2C(=O)C3CCCN3C2=O)CC1.Cl (stereo not drawn) | -56.7 |
| COCCn1c(SCC(=O)/C=C2\N(C)c3ccccc3C2(C)C)nnc1-c1ccncc1 | -37.4 |
| CN1/C(=C\C(=O)COC(=O)C2COc3ccccc3O2)C(C)(C)c2ccccc21 (stereo not drawn) | 9.13 |
| N=c1c2c(-c3ccccc3)c(-c3ccccc3)n(Cc3ccco3)c2ncn1CCCN1CCOCC1 | -84.9 |
| CCN1CCN(c2nc(Nc3cccc(C)c3)nc(N)c2[N+](=O)[O-])CC1 | -70.2 |
| CCN(Cc1ccccc1)C(=O)c1cc(COc2c(F)cccc2F)on1 | 3.85 |
| Cl.OC(CNC1CCCC1)COc1ccc(Cl)cc1 (stereo not drawn) | -9.8 |
| Cc1cc(C)c2[nH]c(=O)c(CN(CC3CCCO3)C(=S)NCc3ccco3)cc2c1 (stereo not drawn) | -4.81 |
| CCN1C(=O)C(=O)N(CC(=O)N(C)CC(=O)Nc2ccccc2Cl)C1=O | 4.13 |
| N#Cc1c(N)nc2c3c(sc(=N)c2c1N)NC(=O)CC3c1c(F)cccc1Cl (stereo not drawn) | -15.7 |
| CSc1ccc(CN2CCN(C(C)C)C(CCO)C2)cc1 (stereo not drawn) | -24 |
| CCOc1ccc(N2C(=O)CC(NCC3CCCO3)C2=O)cc1 (stereo not drawn) | 2.22 |
| COc1cccc(C2CC(c3ccccc3Cl)n3nc(N)nc3N2)c1 (stereo not drawn) | -9.01 |
| CCCCc1ccc(NC(=O)CSc2nc(=O)n(CCN(C)C)c3c2CCC3)cc1 | -56.4 |

| SMILES | hERG current change (%, negative = inhibition) at 10uM [%] |
| --- | --- |
| O=C(NCCCn1ccnc1)c1cc2nc(-c3ccc(Br)cc3)cc(C(F)(F)F)n2n1 | -62.8 |
| O=C1CC(NNc2nc3ccccc3s2)C(=O)N1c1ccccc1 (stereo not drawn) | -1.89 |
| CCn1cc(CN2CCN(CCc3ccccc3)C(CCO)C2)c(C)n1 (stereo not drawn) | -31 |
| CC1(C)CC(=O)C=C(c2cccc3c2oc2ccccc23)C1 | -2.67 |
| N[C@@H](Cc1ccc(O)c(I)c1)C(=O)O | 17.6 |
| O=C(CC12CC3CC(CC(C3)C1)C2)Nc1ccc2c(c1)COC2=O | -9.44 |
| CCOC(=O)C1C(=O)NC(N2CCN(CC)CC2)=NC1c1ccccc1 (stereo not drawn) | 16.8 |
| COC(=O)CC1(CC(=O)OC)C(=O)NC(=O)NC1=O | 7.37 |
| CCCNC(=O)Cn1nc(C(F)(F)F)c2c1CCCC2 | 9.29 |
| CN(C(=O)CSc1nnc(-c2ccco2)o1)C1CCCCC1 | -7.54 |
| O=C(OCC(=O)N1CCN(C(=O)c2ccco2)CC1)c1cccc(F)c1 | -16.8 |
| Cc1ccc(C(CNC(=O)c2ccco2)N2CCN(C)CC2)cc1 (stereo not drawn) | -11.1 |
| COc1ccc(N2CCN(C(CNC(=O)c3cccc(Cl)c3)c3cccnc3)CC2)cc1 (stereo not drawn) | -38.7 |
| COc1ccc(OC)c(-c2csc(N(Cc3ccco3)C(=O)c3ccco3)n2)c1 | 7.74 |
| COc1ccc(-c2nc(CN3CCCCC3c3nccn3C)c(C)o2)c(C)c1C (stereo not drawn) | -64.9 |
| O=C(NCCC1=CCCCC1)C1CCN(S(=O)(=O)c2cccs2)CC1 | -29.2 |
| CCOC(=O)C1(CC2CCCCO2)CCN(S(=O)(=O)c2ccc(C)s2)CC1 (stereo not drawn) | 9.12 |
| COc1ccc(N2CCN(C(=O)c3ccc(CS(=O)(=O)c4ccccc4C)o3)CC2)cc1 | -21.5 |
| CC1(C)CC(=O)c2c(O)c(-c3ccccc3)c(=O)n(-c3ccccc3)c2C1 | -6.83 |
| CC1CCCCC1NC(=O)COc1ncnc2sccc12 (stereo not drawn) | 3.61 |

— PMC4336329 (PLoS ONE, 2015)
